Values joined by “and” are separate entries in the source; they are usually repeats but may differ in a detail not shown here. Equal entries are not always repeated. Inconclusive results are not listed. Active and inactive are the calls of the source. Unless noted, calls come from the whole dose curve; as a rule, active = well fitted curve in the direction sought with a large enough effect; inconclusive = small, poorly fitted or top-dose-only effect, or another doubt; inactive = no such curve, though single readings can be large; an effect the other way counts as inactive or inconclusive.
What was measured:
[1] = qHTS Assay for Identifying Gametocytocidal Compounds (AID 743244);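 note: % is set by controls: 0 for no effect and ±100 for the full control effect; actives lower the fluorescent signal which means gametocytes are killed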; conditions: P. falciparum 3D7 stage III-V gametocytes, alamarBlue, 72 h; max response: stronger effect = lower value
Method in brief: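 In this qHTS viability screen, late-stage 3D7 gametocytes are incubated with compound for 72 h, then with alamarBlue for 24 h; reduced resorufin fluorescence marks killing.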

[2] = qHTS profiling for inhibitors of Plasmodium falciparum (3D7) proliferation (AID 743322; call rule not given here;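 note: infected erythrocytes exposed to compound for 72 h before lysis; 100% = DMSO vehicle wells and 0% = 0.29 µM artemisinin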); conditions: P. falciparum 3D7 proliferation; at 28.7 µM (top of the series) unless noted
Method in brief: (§1)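 Erythrocytes infected with P. falciparum (0.3% parasitemia, 2.5% hematocrit) incubated with compounds 72 h at 37 C, 5% CO2. Lysis with saponin/Triton buffer containing SYBR Green I, overnight at room temperature in the dark; DNA fluorescence (485/535 nm) normalised to 0.29 uM artemisinin and DMSO.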

[3] = qHTS profiling for inhibitors of Plasmodium falciparum (DD2) proliferation (AID 743323; call rule not given here); conditions: lower = more inhibition; at 28.7 µM (top of the series) unless noted
Method in brief: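 Parasite DNA quantified by SYBR Green fluorescence (ex 485, em 535 nm) after saponin/Triton lysis and overnight dark incubation. Cultures: 0.3% parasitemia, 2.5% hematocrit, 72 h, 37 C; data scaled between DMSO and 0.29 uM artemisinin.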

[4] = qHTS profiling for inhibitors of Plasmodium falciparum (HB3) proliferation (AID 743324); conditions: Plasmodium falciparum HB3 blood-stage proliferation; at 28.7 µM (top of the series) unless noted;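 note: 100% = DMSO vehicle wells and 0% = artemisinin-treated control wells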
Method in brief: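 P. falciparum HB3 grown in erythrocytes (0.3% parasitemia, 2.5% hematocrit final) with compound for 72 h at 37 C, 5% CO2. Parasite DNA detected by SYBR Green after saponin/triton lysis overnight; normalized to 0.29 uM artemisinin and DMSO.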

[5] = qHTS profiling of the MIPE4 collection as inhibitors of Plasmodium falciparum (3D7) proliferation (AID 743344; call rule not given here;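 note: scaled between DMSO vehicle wells and 0.29 µM artemisinin as full inhibition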); conditions: P. falciparum 3D7 in erythrocytes, SYBR Green DNA fluorescence, 72 h; at 28.5 µM (top of the series) unless noted
Method in brief: as §1

[6] = qHTS profiling of the MIPE4 collection as inhibitors of Plasmodium falciparum (DD2) proliferation (AID 743345; call rule not given here); conditions: P. falciparum Dd2 in erythrocytes, SYBR Green DNA, 72 h; at 28.5 µM (top of the series) unless noted
Method in brief: as §1

[7] = qHTS profiling of the MIPE4 collection as inhibitors of Plasmodium falciparum (DD2) proliferation (Rep 2) (AID 743346; call rule not given here); conditions: P. falciparum Dd2 in erythrocytes, SYBR Green DNA, 72 h; at 28.5 µM (top of the series) unless noted
Method in brief: as §1

[8] = qHTS profiling of the MIPE4 collection as inhibitors of Plasmodium falciparum (HB3) proliferation (AID 743347; call rule not given here;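 note: plate controls were DMSO vehicle wells for no effect and artemisinin wells for full effect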); conditions: P. falciparum HB3 in erythrocytes, SYBR Green DNA, 72 h; at 28.5 µM (top of the series) unless noted
Method in brief: as §1

[9] = Cell Proliferation Assay Versus the ED40515 IL2 Dependent ATL cell lines (AID 1053195; calls by dose curve); conditions: ED40515 IL2-dependent ATL cells
Method in brief: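 IL2-dependent ED40515 ATL cells grown with IL2, 1000 cells/well in phenol red-free RPMI + 5% FBS, exposed 48 hours at 37C. Viability by CellTiter-Glo luminescence after 15 min at RT; 9.2 uM bortezomib as control.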

[10] = High-throughput drug toxicity screening in the BPDCN cell line Gen2.2 (AID 1224824; call rule not given here;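 note: cells exposed to compounds for 48 h before reading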); conditions: Gen2.2 BPDCN cells; at 45.8 µM (top of the series) unless noted
Method in brief: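 Gen2.2 cells (500/well) in phenol red-free RPMI with 10% FBS were exposed to compounds for 48 h at 37 °C, 5% CO2. Viability was read by CellTiter-Glo luminescence and normalized to DMSO (100%) and 9.2 uM bortezomib (0%).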

[11] = High-throughput drug toxicity screening in the BPDCN cell line Cal-1 (AID 1224825; call rule not given here); conditions: Cal-1 BPDCN cell viability, qHTS; at 45.8 µM (top of the series) unless noted
Method in brief: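 Cal-1 cells, 500 per well in phenol-red-free RPMI with 10% FBS, exposed to compounds for 48 hours at 37C, 5% CO2. Viability read by CellTiter-Glo luminescence; percent activity normalized to DMSO (100%) and 9.2 uM bortezomib final (0%).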

[12] = qHTS assay for measurement of the activity of small molecule inhibitors on Zika virus induced Caspase-3 activity in human iPSC derived neural progenitor cells (hNPCs) (AID 1224857); note: % of control where 0% means no effect; nearly all actives have a fitted effect of over 65% in size
Method in brief: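 In medium with heparin 2 ug/ml and cyclopamine 2 uM, hNPCs (350 cells/well) received compound for one hour and then Zika virus at 2 FFU/cell; caspase activity was measured by Caspase-Glo 3/7 luminescence 6 h post-infection.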

[13] = qHTS assay for measurement of the activity of small molecule inhibitors on Zika virus induced Caspase-3 activity in human astrocytoma cells (AID 1224859);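 note: plate controls were ZIKV-infected untreated cells for no effect and uninfected cells for full effect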
Method in brief: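 A cell-based luminescent caspase-3/7 assay used SNB-19 cells infected with ZIKV (2 FFU/cell) for 6 h following 1 h compound pretreatment.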

[14] = qHTS Screen of the MIPE 4.0 Collection Against Ewings Sarcoma (RDES) (AID 1259252); note: nearly all actives have a fitted effect of over 35% in size; note: potency is the fitted concentration of half-maximal effect
Method in brief: (§2)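 Viability screen: 48 h incubation at 37C, 95% humidity, 5% CO2 with serially titrated compound, followed by CellTiter-Glo readout.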

[15] = qHTS Screen of the MIPE 4.0 Collection Against Ewings Sarcoma (TC71) (AID 1259253); note: nearly all actives have a fitted effect of over 40% in size; note: potency is the fitted concentration of half-maximal effect
Method in brief: as §2

[16] = qHTS Screen of the MIPE 4.0 Collection Against Ewings Sarcoma (EW8) (AID 1259255); note: nearly all actives have a fitted effect of over 35% in size; note: potency is the fitted concentration of half-maximal effect;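 for viability: 100% = DMSO-treated cells and 0% = medium-only wells without cells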
Method in brief: as §2

[17] = target: Hexokinase-4 (Homo sapiens) + Glucokinase regulatory protein (Homo sapiens) (UniProt P35557+Q14397); experiment: qHTS assay for inhibitors of recombinant human GCK-GKRP interaction: HTRF assay (AID 743207);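 note: 0% = DMSO with GCK present and -100% = DMSO wells lacking GCK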
Hexokinase-4 (Homo sapiens) + Glucokinase regulatory protein (Homo sapiens), sequence (P35557 whole entry, looked up): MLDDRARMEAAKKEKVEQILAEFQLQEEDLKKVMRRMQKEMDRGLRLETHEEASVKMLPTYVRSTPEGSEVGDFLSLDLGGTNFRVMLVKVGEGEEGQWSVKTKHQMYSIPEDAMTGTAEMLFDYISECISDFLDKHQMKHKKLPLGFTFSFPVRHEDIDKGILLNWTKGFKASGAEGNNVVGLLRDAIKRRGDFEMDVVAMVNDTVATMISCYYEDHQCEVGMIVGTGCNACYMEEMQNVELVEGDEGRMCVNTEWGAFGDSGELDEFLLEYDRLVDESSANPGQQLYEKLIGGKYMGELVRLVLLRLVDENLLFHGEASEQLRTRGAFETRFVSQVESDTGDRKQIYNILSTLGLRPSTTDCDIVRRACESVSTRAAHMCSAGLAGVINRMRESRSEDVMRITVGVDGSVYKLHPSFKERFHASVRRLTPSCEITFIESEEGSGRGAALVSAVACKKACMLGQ
Hexokinase-4 (Homo sapiens) + Glucokinase regulatory protein (Homo sapiens), sequence (Q14397 whole entry, looked up): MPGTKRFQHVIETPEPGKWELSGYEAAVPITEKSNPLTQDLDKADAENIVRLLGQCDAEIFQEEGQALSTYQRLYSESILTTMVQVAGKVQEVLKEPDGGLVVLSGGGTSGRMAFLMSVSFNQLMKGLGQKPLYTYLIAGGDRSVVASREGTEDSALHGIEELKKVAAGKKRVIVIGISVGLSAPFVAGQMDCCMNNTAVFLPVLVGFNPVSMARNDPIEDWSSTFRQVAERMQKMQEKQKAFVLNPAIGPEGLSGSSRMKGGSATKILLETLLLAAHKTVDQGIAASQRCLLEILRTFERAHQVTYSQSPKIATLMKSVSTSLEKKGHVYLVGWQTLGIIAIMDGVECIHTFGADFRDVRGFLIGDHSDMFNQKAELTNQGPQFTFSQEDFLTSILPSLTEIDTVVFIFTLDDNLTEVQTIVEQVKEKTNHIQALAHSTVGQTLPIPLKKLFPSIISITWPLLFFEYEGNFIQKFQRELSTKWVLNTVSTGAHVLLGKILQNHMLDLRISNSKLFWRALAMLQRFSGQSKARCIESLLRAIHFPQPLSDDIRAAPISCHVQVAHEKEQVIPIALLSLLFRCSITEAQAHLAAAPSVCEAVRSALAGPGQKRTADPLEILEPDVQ
Method in brief: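 GST-GCK and FLAG-GKRP (5 nM each) were combined with 2 uM S6P in pH 7.1 Hepes/MgCl2/KCl/DTT buffer, then compound and anti-FLAG XL665/anti-GST K antibodies were added. After 60 min at room temperature, HTRF 665/615 nm emission was read.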

[18] = qHTS assay for cell viability of HEK293 cells (AID 743288); conditions: ATP luminescence (CellTiter-Glo), 18 h; max response: stronger effect = lower value; note: % is set by controls: 0 for no effect and ±100 for the full control effect; nearly all actives have a fitted effect of over 50% in size
Method in brief: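 Parental HEK293 cells were seeded at 2,000 cells/well, rested at least 5 h at 37 C, then exposed to compounds in DMSO for 18 h at 37 C. Viability was read as ATP-dependent luciferase luminescence after 30 min at room temperature.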

[19] = qHTS assay for cell viability of the p53RE-bla HCT-116 cell line (AID 743292); note: % is set by controls: 0 for no effect and ±100 for the full control effect; nearly all actives have a fitted effect of over 55% in size
Method in brief: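 CellSensor p53RE-bla HCT-116 cells, 4,000/well, preincubated 5 h at 37 C, then exposed to compounds in DMSO for 16 h at 37 C. Viability read as CellTiter-Glo luminescence (intracellular ATP) after 30 min at room temperature.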

SMILES | max response [1] | remaining parasite growth % (stronger effect = lower value) [2] [%] | activity, percent of control [3] [%] | remaining proliferation (% of control), lower = more inhibition [4] [%] | parasite growth, % of DMSO control [5] [%] | parasite growth remaining, % of DMSO control (lower = more inhibition) [6] [%] | parasite growth, % of control (lower = inhibition) [7] [%] | growth, % of control [8] [%] | Potency [9] | cell viability, % of control (lower = more cytotoxic) [10] [%] | viability (% of control) [11] [%] | Potency [12] | Potency [13] | Potency [14] | Potency [15] | Potency [16] | outcome [17] | max response [18] | Potency [19]
CC(=O)NC(C)c1ccc(Oc2ccc(OC(C)C)cc2)cc1 (centres undefined) | -4.97% (inactive) | 69.9 | 93.5 | 95.2 | 23.1 | 10.5 | 8.63 | 20.1 | 13.2 µM (active) | 281 | 98.5 | inactive | inactive | inactive | 8.33 µM (active) | 6.62 µM (active) |  |  | 
Cc1ccc2c(c1)C(=O)[C@@]1(O)CCN(c3ccccc3)C1=N2 | -1.35% (inactive) | 104 | 112 | 36.1 |  |  |  |  | 13.2 µM (active) |  |  |  |  |  |  |  |  |  | 
CCc1cncnc1N1CCN(Cc2nc3ccc(C(F)(F)F)cc3[nH]2)CC1 |  | 24.3 | 20.3 | 14 | 19.6 | 33 | 27.9 | 15.6 | 1.18 µM (active) | 130 | 91.1 | inactive | inactive | 20.9 µM (active) |  |  |  |  | 
NC(=O)c1cnccn1 | -3.29% (inactive) and 14.5% (inactive) |  |  |  | 97.3 | 94.9 | 45.3 | 105 |  | 146 | 118 | inactive | inactive | inactive | inactive | inactive | inactive | 4.61% (inactive) and 0.671% (inactive) | inactive
CCc1ccc(CCOc2ccc(CC3SC(=O)NC3=O)cc2)nc1 (centres undefined) | 40% (inactive) and -8.95% (inactive) | 92 | 103 | 66.4 | 89.3 | 90.1 | 79.4 | 63.3 | 16.6 µM (active) | 142 | 100 | inactive | inactive | 0.0148 µM (active) | 0.296 µM (active) | inactive |  |  | 
CC[C@@H](C)[C@H](NC(=O)[C@H](CC1CCCCC1)NC(=O)c1ccno1)C(=O)N1CCC2(CCc3ccccc32)CC1 |  | -1.46 | -0.289 | -0.621 | 5.26 | 7.23 | 14 | 5.03 | 2.64 µM (active) | 168 | 111 |  | inactive | inactive |  | inactive |  |  | 
CC(C)OC(=O)C1=CN(C(=O)c2ccc(F)c(F)c2)CC(C)(C)c2c1[nH]c1ccccc21 | 18.7% (inactive) | 15.1 | 36.4 | 29.3 | 51.5 | 44.6 | 66.4 | 46.5 | 4.18 µM (active) | 115 | 108 | inactive | inactive | inactive | inactive | inactive |  |  | 
